Experimental data: the supplement of paper PMC13380429

Columns and labels:
[1] = tested on: Vero E6 infected with SARS-CoV-2; experiment: morphology score (similarity to uninfected cells); higher = more like uninfected cells; settings: 24 h
[2] = tested on: Vero E6 infected with SARS-CoV-2; experiment: SARS-CoV-2 infection rate relative to infected DMSO; higher = more infection, active = 60 or less; settings: 24 h

SMILES	morphology score [1]	SARS-CoV-2 infection rate [2]
CNC(=O)[C@@H](NC(=O)[C@H](CC(C)C)[C@H](O)C(=O)NO)C(C)(C)C [marimastat] (10 µM)	-0.0923	118% (inactive)
CC[C@@](C)(Nc1ccnc(-c2c[nH]c3ncccc23)n1)C(=O)NCC(F)(F)F [decernotinib] (10 µM)	0.178	108% (inactive)
CC(C)(C)NCc1cc(Nc2ccnc3cc(Cl)ccc23)c2c(c1O)CCCC2 [naphthoquine-phosphate] (10 µM)	0.103	109% (inactive)
COc1ccc(NC(=O)c2ccc(-c3ccc(-c4noc(C)n4)cc3C)cc2)cc1N1CCN(C)CC1 (0.833333 µM)	0.0674	102% (inactive)
Oc1cc2c(cc1O)[C@@H]1c3ccc(O)c(O)c3OC[C@]1(O)C2 [hematoxylin] (10 µM)	-0.0601	114% (inactive)
CCS(=O)(=O)N1CC(CC#N)(n2cc(-c3ncnc4[nH]ccc34)cn2)C1 [baricitinib] (10 µM)	0.418	112% (inactive)
CN(C)CC/C=C1\c2ccccc2CSc2ccccc21 [dosulepin] (10 µM)	0.188	99.5% (inactive)
N#C/C(=C\c1ccc(O)c(O)c1)C(N)=O [tyrphostin-AG-99] (10 µM)	0.0858	106% (inactive)
CC(C)(O)C(=O)N1CCN(c2ccc(C(F)(F)F)c(C3=C(c4c[nH]c5ccccc45)C(=O)NC3=O)c2)CC1 (0.833333 µM)	-0.201	108% (inactive)
CC1(C)Oc2ccc(C#N)cc2[C@@H](N2CCCC2=O)[C@@H]1O [levcromakalim] (10 µM)	0.221	97% (inactive)
COc1cccc(OCCCN)c1-c1cc(Nc2cnc(C#N)cn2)n[nH]1 (10 µM)	-0.0952	103% (inactive)
O=C(O)[C@H]1O[C@@H](Oc2cc3oc(-c4ccccc4)cc(=O)c3c(O)c2O)[C@H](O)[C@@H](O)[C@@H]1O [baicalin] (10 µM)	0.165	100% (inactive)
O=C(CCCCCN1C(=O)c2cccc3cccc(c23)C1=O)NO [scriptaid] (10 µM)	-0.255	120% (inactive)
COc1cccc2c1C(=O)c1c(O)c3c(c(O)c1C2=O)C[C@@](O)(/C(CO)=N/NC(=O)CCCCCN1C(=O)C=CC1=O)C[C@@H]3O[C@H]1C[C@H](N)[C@H](O)[C@H](C)O1 [aldoxorubicin] (0.833333 µM)	-0.0766	109% (inactive)
CC(C)c1c(NC(=O)Nc2ccc(Cl)cc2)c(=O)n(-c2ccccc2)n1C (10 µM)	0.0113	112% (inactive)
O=C(O)c1cc(O)c(O)c(O)c1 [gallic-acid] (10 µM)	-0.19	110% (inactive)
CCC(=O)Nc1cccc(Oc2nc(Nc3ccc(N4CCN(C)CC4)cc3OC)ncc2Cl)c1 (10 µM)	0.0191	114% (inactive)
O=C1NC(=O)C(c2cnc3ccccn23)=C1c1cn2c3c(cc(F)cc13)CN(C(=O)N1CCCCC1)CC2 (10 µM)	-0.436	105% (inactive)
COc1ccc(CCN(C)CCCC(C#N)(c2cc(OC)c(OC)c(OC)c2)C(C)C)cc1OC (configuration not stated) [gallopamil] (10 µM)	0.176	98% (inactive)
CC(C)[C@@H](CS(=O)(=O)C(C)C)N1C(=O)[C@@](C)(CC(=O)O)C[C@H](c2cccc(Cl)c2)[C@H]1c1ccc(Cl)cc1 (10 µM)	-0.12	114% (inactive)
CC[N+](C)(CC)CCC[n+]1c(-c2ccccc2)c2cc(N)ccc2c2ccc(N)cc21 [propidium-iodide] (10 µM)	0.271	93.5% (inactive)
CCOC(=O)[C@@H](C)Oc1ccc(Oc2nc3ccc(Cl)cc3o2)cc1 [fenoxaprop-p-ethyl] (10 µM)	-0.0825	106% (inactive)
COC(=O)C1=C(C)NC(C)=C(C(=O)OC(C)C)[C@@H]1c1cccc2nonc12 [isradipine] (10 µM)	-0.0665	104% (inactive)
Cn1cncc1[C@@](N)(c1ccc(Cl)cc1)c1ccc2c(c1)c(-c1cccc(Cl)c1)cc(=O)n2C [tipifarnib] (0.833333 µM)	0.398	89% (inactive)
O=C1NC(O)CCN1[C@@H]1O[C@H](CO)[C@@H](O)[C@H]1O (some centres not stated) [tetrahydrouridine] (10 µM)	0.167	103% (inactive)
CN(C)c1cc(CNCC(C)(C)C)c(O)c2c1C[C@H]1C[C@H]3[C@H](N(C)C)C(O)=C(C(N)=O)C(=O)[C@@]3(O)C(O)=C1C2=O [omadacycline] (10 µM)	0.179	97.5% (inactive)
